# Compounds without any hit were thinned out: in the full panel of roughly 79,000, 15% have a hit. Values without a mark were called inactive. Active and inactive are the calls of the source. Cut-off read from the data, not from the text of the source: active = growth inhibition above about 70%; inactive = the rest.
# What was measured:
# [1] = NCI Yeast Anticancer Drug Screen. Data for the rad50 strain (AID 155);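 note: 0% = growth of vehicle-only cultures of the same strain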; conditions: S. cerevisiae rad50 strain growth inhibition, hits give high values
# How it was run: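 Vehicle-treated cultures provide the reference for the growth inhibition reported for compound-exposed, repair-deficient yeast.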
# [2] = NCI Yeast Anticancer Drug Screen. Data for the mec2-1 strain (AID 157); conditions: S. cerevisiae mec2-1 strain, hits give high values
# How it was run: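 Growth inhibition is read against vehicle-treated controls after compound exposure of the mec2-1 yeast strain, which is defective in DNA damage repair or cell cycle control.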
# [3] = NCI Yeast Anticancer Drug Screen. Data for the sgs1 mgt1 strain (AID 161);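 note: 0% = growth of cultures given vehicle only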; conditions: S. cerevisiae sgs1 mgt1 strain, hits give high values
# How it was run: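 Growth of a repair-deficient yeast mutant was monitored after compound treatment and expressed as inhibition relative to vehicle-treated cultures.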
# [4] = NCI Yeast Anticancer Drug Screen. Data for the cln2 rad14 strain (AID 165);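 note: 0% = growth equal to vehicle treated cultures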; conditions: S. cerevisiae cln2 rad14 strain, hits give high values
# How it was run: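 Growth inhibition, relative to vehicle-treated controls, is the read-out. The test organism is a yeast strain with defined genetic alterations, cln2 rad14.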
# [5] = NCI Yeast Anticancer Drug Screen. Data for the bub3 strain (AID 167); conditions: S. cerevisiae bub3 mutant strain, hits give high values
# How it was run: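 Mutant yeast screening strain plus compound; vehicle-treated cultures serve as the 0% inhibition reference.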
# [6] = NCI Yeast Anticancer Drug Screen. Data for the mlh1 rad18 strain (AID 175); conditions: S. cerevisiae mlh1 rad18 strain growth inhibition, hits give high values
# How it was run: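 Cells of a genetically altered yeast strain, deficient in DNA damage repair, were treated with compound. Their growth was then compared with that of vehicle-treated cultures to give inhibition.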
# [7] = at 5.0 µM (retest, dose inferred, filed as 0.5)
# [8] = at 50.0 µM (retest, dose inferred, filed as 5.0)
SMILES,"growth inhibition [1, 7]","growth inhibition [1, 8]",growth inhibition ([1]; at 50.0 µM),"growth inhibition [2, 7]","growth inhibition [2, 8]",growth inhibition ([2]; at 50.0 µM),"growth inhibition [3, 7]","growth inhibition [3, 8]",growth inhibition ([3]; at 50.0 µM),"growth inhibition [4, 7]","growth inhibition [4, 8]",growth inhibition ([4]; at 50.0 µM),"growth inhibition [5, 7]","growth inhibition [5, 8]",growth inhibition ([5]; at 50.0 µM),"growth inhibition [6, 7]","growth inhibition [6, 8]",growth inhibition ([6]; at 50.0 µM)
CC1=C(c2ccccc2)C(=O)OC1=O,5%,11%,52.5%,2%,0%,2.7%,4%,6%,-4.65%,0%,3%,-28.4%,-2%,3%,3.7%,13%,14%,-10.4%
C=C(CN(C)C)C(=O)c1ccc(Oc2ccccc2)cc1,99% (active),100% (active),99.2% (active),99% (active),100% (active),99.4% (active),99% (active),100% (active),59.5%,71% (active),99% (active),99.4% (active),99% (active),100% (active),98.8% (active),98% (active),100% (active),99.5% (active)
c1ccc(COc2cccc3[nH]ccc23)cc1,-3%,29%,74.4% (active),-3%,10%,90.2% (active),-6%,5%,86.6% (active),-7%,6%,88.8% (active),3%,35%,83.8% (active),-5%,25%,95.5% (active)
Cc1ccc(S(=O)(=O)/C=C2\COc3ccccc3C2=O)cc1,51%,99% (active),99.2% (active),65%,99% (active),99.7% (active),90% (active),100% (active),99.2% (active),44%,99% (active),99% (active),77% (active),99% (active),99.5% (active),79% (active),99% (active),99.5% (active)
Cn1cc(NC(=O)c2cc(NC(=O)CCCCCCC(=O)Nc3cc(C(=O)Nc4cc(C(=O)NCCC(=N)N)n(C)c4)n(C)c3)cn2C)cc1C(=O)NCCC(=N)N,87% (active),98% (active),91.8% (active),89% (active),99% (active),93.8% (active),82% (active),99% (active),93% (active),44%,95% (active),91.3% (active),92% (active),98% (active),92.2% (active),90% (active),98% (active),92.2% (active)
C/C(CCC1CCc2ccccc2C1)=N\NC(N)=O (configuration not stated),-11%,-8%,32.2%,-4%,0%,12.3%,1%,5%,6.2%,-42%,-13%,-1.45%,0%,-2%,11.4%,-8%,-10%,-6.5%
C=CC(=O)NC(C)C,1%,6%,74.7% (active),0%,2%,-3.7%,1%,4%,19.4%,-1%,1%,16.7%,-2%,-4%,5.8%,0%,9%,40.3%
CCOc1ccccc1C(=O)Oc1cccc(C)c1,-7%,-1%,1.95%,-8%,-18%,-9.75%,-2%,12%,5.55%,-21%,32%,-5.2%,6%,-6%,11.8%,-19%,17%,18.9%
O=[N+]([O-])C(/C=C(\Cl)n1nnc2ccccc21)=C(/Cl)n1nnc2ccccc21,25%,36%,-1.95%,17%,18%,-3.7%,13%,26%,25.2%,11%,11%,13.4%,27%,27%,14.4%,22%,35%,17.3%
